Screens: PubChem, The Scripps Research Institute Molecular Screening Center
FBW7 act: human FBW7 E3 ligase activation, primary screen; Q969H0; AlphaScreen FBW7–phospho-cyclin E peptide binding, activator screen; normalized activity (activation), % at 26.1 µM; 650,000 tested, 0.13% active; AID 1259310; in the data active = normalized activity above about 1.9%;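 note: purified mutant Fbw7 with reduced substrate affinity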
TEAD-YAP block: TEAD-YAP interaction inhibition. HEK-TIYL cells, TEAD-Gal4/YAP UAS-luciferase luminescence. AID 1259422. 640,000 tested, 1.4% active. inhibition, % at 9.12 µM; in the data active = inhibition above about 32%;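 note: 0% = median of test compound wells and 100% = reference inhibitor wells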
GPR151 ag: activators of human GPR151; Q8TDV0; PathHunter beta-arrestin GPR151 cells, luminescence; activation, % at 11.2 µM; 650,000 tested, 1% active; AID 1508602; in the data active = activation above about 4.9%;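 note: 0% = median of compound wells and 100% = cells with positive control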
Target sequence (Q8TDV0 whole entry, looked up): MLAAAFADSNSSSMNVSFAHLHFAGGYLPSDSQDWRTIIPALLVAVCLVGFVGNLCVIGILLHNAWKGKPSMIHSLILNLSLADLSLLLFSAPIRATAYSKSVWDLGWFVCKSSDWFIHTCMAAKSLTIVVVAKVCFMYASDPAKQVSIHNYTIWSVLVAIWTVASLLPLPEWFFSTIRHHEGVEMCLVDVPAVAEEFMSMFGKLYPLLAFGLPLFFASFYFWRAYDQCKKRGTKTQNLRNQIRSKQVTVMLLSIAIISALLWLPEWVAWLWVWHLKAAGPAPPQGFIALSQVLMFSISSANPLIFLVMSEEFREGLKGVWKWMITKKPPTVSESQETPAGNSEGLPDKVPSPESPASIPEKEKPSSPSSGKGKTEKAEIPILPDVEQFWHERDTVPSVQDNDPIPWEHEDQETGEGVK
MITF inh: blocks human microphthalmia-associated transcription factor; AlphaScreen MITF homodimerization, bead proximity signal; inhibition, % at 2.6 µM; 650,000 tested, 0.91% active; AID 1259374; in the data active = inhibition above about 50%;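 note: 0% = vehicle wells with protein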
* = called active by the depositor. A selection: hits, their analogues and other compounds. The true share with any hit is near 3.5%.

SMILES | FBW7 act | TEAD-YAP block | GPR151 ag | MITF inh
CCOC(=O)c1sc(N/N=C/c2ccccc2O)nc1C | 0 | 49* | 1 | 7
COc1cc(NC(=O)c2cnc(N3CCN(c4ccccn4)CC3)s2)cc(OC)c1OC | 0 | 41* | 3 | 2
CCOc1ccccc1-c1cc(C(=O)N/N=C(/C)c2ccc(OC)c(OC)c2)[nH]n1 | 0 | 40* | 1 | 9
Oc1ccc(Sc2ccc(O)cc2)cc1 | 0 | -2 | 0 | 3
CC(C)CN1CCC(O)(c2ccc3oc(C(=O)NCc4ccncc4)cc3c2)CC1 | 0 | 0 | 0 | -10
Cc1ccc(C(=O)COC(=O)c2cc3ccccc3cc2O)cc1[N+](=O)[O-] | 0 | -1 | -1 | 12
Cc1cc2nc3cc(N)c(C)cc3cc2cc1N | 0 | 73* | 1 | 8
O=C(NN1C(=O)c2cccc3c([N+](=O)[O-])ccc(c23)C1=O)c1ccc([N+](=O)[O-])cc1 | 2.6* | 8 | 0 | 17
Cc1ccc(Oc2ccc(N(C)C(=O)CC(C)C)cc2)nn1 | 0 | 7 | -1 | 6
O=C(NCCOc1ccccc1)C(=O)NCc1ccco1 | 0 | 48* | 1 | 10
COc1ccc2c(c1)C(C)CC(C)(C)N2C(=O)CCl (stereo not given) | 0 | 41* | 0 | 0
Cc1ccc(CN2CCN(CC(=O)NCCC(C)C)C2=O)cc1 | 0 | -2 | -1 | 3
C=CCn1c(SCC(=O)N2CCN(c3ccccc3)CC2)nnc1-c1ccccc1O | 0 | 33* | -2 | 22
COc1ccc(C2C(C#N)=C(NC(=O)c3ccccc3OC)Oc3c2ccc2ccccc32)cc1OC (stereo not given) | 0 | 6 | 3 | 9
Cc1c(C(=O)Nc2cccc(C(=O)O)c2)cccc1[N+](=O)[O-] | 3.5* | -1 | 1 | 16
COCCCN1C(=O)c2[nH]nc(-c3ccccc3O)c2C1c1cccc(Br)c1 (stereo not given) | 0 | 35* | 0 | 10
CCOc1ccc(C2=CC(c3cc(OC)c(OC)c(OC)c3)n3nnnc3N2)cc1 (stereo not given) | 0 | 44* | 2 | 5
CC(C)(C)NS(=O)(=O)c1ccc(Cc2ccc(S(=O)(=O)NC(C)(C)C)cc2)cc1 | 0 | 37* | -1 | -4
CC1(c2ccccc2Cl)NC(=O)N(Cc2ccccc2C#N)C1=O (stereo not given) | 0 | 11 | 3 | -17
CCOc1ccc(C(=O)Nc2ccc3c(c2)CC(=O)N3CC)cc1 | 0 | -2 | 2 | -3
Clc1ccc(CNc2ncnc3sccc23)cc1 | 0 | 52* | 1 | -3
Cc1ccc(NC(=O)c2ccc3c(=O)n(-c4ccccc4)c(=S)[nH]c3c2)cc1F | 0 | -5 | 0 | -3
O=C1N=C(N2CCOCC2)S/C1=C/C=C/c1ccccc1 | 0 | 45* | -1 | 26
FC(F)(F)c1cccc(CNc2nc(Oc3ccccc3)nc3c2ncn3-c2ccsc2)c1 | 0 | 74* | 1 | -6
O=C(NCCn1cc(SCC(=O)N2CCN(c3ccccc3)CC2)c2ccccc21)c1ccc(F)cc1 | 0 | 1 | 0 | 7
SMILES | FBW7 act | TEAD-YAP block | GPR151 ag | MITF inh
O=C(CSc1nnc2ccc(-c3cccnc3)nn12)N1CCCc2ccccc21 | 1.9* | 0 | -1 | 8
CCn1c(C)[n+](CCC(C)S(=O)(=O)O)c2cc(Cl)c(Cl)cc21 (stereo not given) | 0 | 4 | 0 | 5
CC(Nc1cccc2ccccc12)C(=O)N/N=C/c1ccc(O)cc1 (stereo not given) | 0 | 34* | 0 | 8
CC(=O)N(C1=C(N2CCCC2)C(=O)c2ccccc2C1=O)c1ccc(F)c(F)c1 | 0 | 22 | -4 | -18
CCC(C)C(=O)N1CCCC(c2nc(-c3cccc(OC)c3)no2)C1 (stereo not given) | 0 | 61* | -2 | -4
Cc1cc2nc(N3CCC(NCc4ccccc4-n4cncn4)CC3)nc(C)c2cc1C | 0 | -7 | 0 | -23
Cc1ccc(-n2nc3cc(C)c(NC(=O)c4cccc(C)c4)cc3n2)cc1 | 0 | -4 | 2 | -5
COc1ccc(CC(=O)N2CCC(c3nc(C)ncc3-c3ccncc3)CC2)cc1 | 2.4* | -17 | 0 | 17
CSc1cccc2sc(N3CCN(C(C)=O)CC3)nc12 | 0 | -1 | 3 | 11
CCC1(C)Cc2c(sc3nc(SCc4ccc(Cl)c(Cl)c4)n(-c4ccccc4)c(=O)c23)CO1 (stereo not given) | 1 | -5 | 1 | 16
O=C(Cc1ccccc1[N+](=O)[O-])Nc1ccc2c(c1)OCO2 | 0 | -27 | -1 | -6
COc1ccc(C(=O)Nc2cccc(OC(=O)c3cc(S(=O)(=O)N4CCOCC4)ccc3Cl)c2)cc1 | 0 | 55* | -2 | 9
CCN1/C(=C/c2ccc3ccccc3[n+]2CC)Sc2cc(OC)c(OC)cc21 | -1 | 91* | -1 | 42
COc1ccc(Cc2nnc(N/N=C/c3cccs3)[nH]c2=O)cc1OC | -1 | 4 | -1 | -9
CCc1ccc(OCC(=O)Nc2cc(C)on2)cc1 | 0 | -51 | -1 | 4
CCc1ccc(-c2cc(C(=O)N3CCN(Cc4ccccc4)CC3)c3ccccc3n2)cc1 | 0 | 65* | 0 | 17
CC(C)S(=O)(=O)N1CC[C@@H]2[C@H](CCCN2C(=O)CCCc2cccs2)C1 | 0 | -15 | 0 | 8
COc1ccc(/C=N\Nc2cc(=O)n(C)c(=O)n2C)c(OC)c1 | 0 | -2 | 1 | 32
Cc1c(C(=O)NCc2cccnc2)sc2ncnc(N3CCN(c4ccccc4F)CC3)c12 | 0 | -2 | 1 | 16
Nn1c(SCC(=O)NC(c2ccccc2)c2ccccc2)nnc1C1CC1 | 0 | 12 | -1 | -19
O=Cc1ccc(-c2ccc(C(=O)O)c(O)c2)o1 | 0 | 3 | -1 | 86*
CCOC(=O)C1=CN(C(C)C)C=C(C(=O)OCC)C1c1ccccc1Br | 2.0* | -4 | 0 | -6
CCSc1nnc2c(n1)OC(c1cc(Br)c(O)c(OC)c1)Nc1ccc(Br)cc1-2 (stereo not given) | 0 | 0 | -1 | -12
Cc1ccc(-n2c(=S)sc3c(=O)n(-c4ccccc4F)c(SCC(=O)NCc4ccco4)nc32)cc1C | 0 | -7 | 0 | 2
COc1cccc(C(=O)Nn2c(=S)[nH]c3ccccc3c2=O)c1 | 0 | 40* | 0 | -14
COc1cc2nc(NC(=O)C3=COCCO3)sc2cc1OC | 1 | -26 | -6 | 8
COC(=O)CN1C(=S)N(C)C(=O)/C1=C/c1cc(OC)c(O)c(OC)c1 | 0 | 46* | 2 | 27
CC(C)OC(=O)c1c(-c2ccc(Br)cc2)csc1NC(=O)/C=C/C(=O)O | 0 | 36* | 2 | 2
